{
  "source": "PubChem BioAssay",
  "note": "Activity calls are given as the source filed them.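 How the source made its calls, unless noted: active means visually confirmed hit in the image check and inhibition above 20%; inconclusive means visually confirmed hit but inhibition not above 20%; inactive means no visual hit in the image check.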",
  "data": [
    {"system": "not listed separately", "assay": "inhibitors of E-selectin induction by TNFa, primary screen, imaging, HUVEC, immunofluorescence, MLSMR starter and 10KST1 sets (AID 487);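 on inhibition: signal is fraction of cell area covered by stained E-selectin grains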;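 on nuclei count: 100% = median nuclei count of all wells on the same plate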", "conditions": "HUVEC TNFalpha-induced E-selectin immunofluorescence imaging, at 2 µM; inhibition: stronger effect = higher value; nuclei count: measured here: cell number, toxicity", "units": {"nuclei count": "%"}, "values": [
      {"smiles": "CCOc1ccc(NC(=O)CN2CCN(CC(=O)Nc3ccc(F)c(F)c3)CC2)cc1", "inhibition": "-60.2% (inactive)", "nuclei count": 99.8},
      {"smiles": "C=C(C)COc1ccc(-c2nc(N)ncc2Oc2ccccc2OCC)c(O)c1", "inhibition": "-17.8% (inactive)", "nuclei count": 114},
      {"smiles": "Clc1ccccc1-c1nnc2sc(-c3ccccn3)nn12", "nuclei count": 118, "inhibition": "-102% (inactive)"},
      {"smiles": "CCOc1cccc(C(=O)Nc2cccc(-c3nc4ncccc4o3)c2C)c1", "inhibition": "-46.8% (inactive)", "nuclei count": 108},
      {"smiles": "CCOC(=O)N1CCN(S(=O)(=O)c2cc(Cl)c(OC)cc2Cl)CC1", "inhibition": "-101% (inactive)", "nuclei count": 112},
      {"smiles": "CCCCN(CC)S(=O)(=O)N1CCC(C(=O)NCc2ccc(F)cc2)CC1", "nuclei count": 113, "inhibition": "-8% (inactive)"},
      {"smiles": "Cc1ccc(Nc2nnns2)cc1C", "nuclei count": 116, "inhibition": "-52.7% (inactive)"},
      {"smiles": "C=CCn1c(=O)/c(=C/c2ccc(O)cc2)s/c1=C(/C#N)c1nnc2n1CCCCC2", "nuclei count": 116, "inhibition": "-5.3% (inactive)"},
      {"smiles": "CC(=O)Nc1c(Cl)n(C(C)=O)c2ccccc12", "inhibition": "-3.8% (inactive)", "nuclei count": 103},
      {"smiles": "COc1ccc(OC)c(S(=O)(=O)Nc2ccccc2C(=O)O)c1", "inhibition": "35.6% (inactive)", "nuclei count": 85.9},
      {"smiles": "Cc1ccc(C)c(NC(=O)C2CCC(C)(C(=O)O)C2(C)C)c1", "note": "(stereo not given)", "inhibition": "-105% (inactive)", "nuclei count": 124},
      {"smiles": "Oc1ccc(N2CCN(C(c3cccnc3)c3nnnn3Cc3ccccc3)CC2)cc1", "note": "(stereo not given)", "nuclei count": 113, "inhibition": "-71.6% (inactive)"},
      {"smiles": "CC(C(=O)N1CCOCC1)N1c2cccc3cccc(c23)S1(=O)=O", "note": "(stereo not given)", "inhibition": "-31.4% (inactive)", "nuclei count": 102},
      {"smiles": "Cc1nc2ccccn2c1/C(O)=C1\\C(=O)C(=O)N(CCN2CCOCC2)C1c1cccs1", "note": "(stereo not given)", "inhibition": "-41.3% (inactive)", "nuclei count": 116},
      {"smiles": "COC(=O)c1cc(OC)c(OC)cc1NC(=O)CC1CCCCC1", "inhibition": "36.1% (inactive)", "nuclei count": 73.5},
      {"smiles": "COc1ccccc1C(=O)Nc1c2c(nn1-c1cccc(C)c1C)CS(=O)(=O)C2", "inhibition": "-51.3% (inactive)", "nuclei count": 106},
      {"smiles": "CC(C)=CC(=O)Nc1ccc(Br)cc1", "nuclei count": 91.1, "inhibition": "5.2% (inactive)"},
      {"smiles": "COc1cccc2c(=O)c3c(cnn3C)n(C)c12", "inhibition": "-37.2% (inactive)", "nuclei count": 111},
      {"smiles": "O=C(c1noc2c1CCc1ccccc1-2)N1CCOCC1", "inhibition": "-35.7% (inactive)", "nuclei count": 120},
      {"smiles": "CCN1CCN(C(=O)c2ccc3c(=O)n(C4CCCC4)c(=S)[nH]c3c2)CC1", "inhibition": "-19.6% (inactive)", "nuclei count": 111},
      {"smiles": "CCC(Oc1ccc2ccccc2c1)C(=O)O", "note": "(stereo not given)", "inhibition": "-39.6% (inactive)", "nuclei count": 137},
      {"smiles": "CC(=O)c1nnn(-c2nc(N3CCCC3)nc(N(c3ccccc3)c3ccccc3)n2)c1C", "inhibition": "51.9% (inactive)", "nuclei count": 95.1},
      {"smiles": "COc1ccc(-n2cc(-c3ccccc3)c3c(N4CCN(CCO)CC4)ncnc32)cc1", "inhibition": "-29.3% (inactive)", "nuclei count": 99.1},
      {"smiles": "O=C(N1CCCCCC1)N1CCN(S(=O)(=O)N2CCCCC2)CC1", "nuclei count": 126, "inhibition": "-33.5% (inactive)"},
      {"smiles": "OCC#CCSc1nnc(-c2ccccc2Br)o1", "inhibition": "-111% (inactive)", "nuclei count": 132},
      {"smiles": "CC(C(=O)N1CCc2ccccc21)N1CCc2ccccc2C1", "note": "(stereo not given)", "inhibition": "-86.5% (inactive)", "nuclei count": 99.9},
      {"smiles": "C=CCN(CC=C)C(=O)CN1C(=O)c2ccccc2C1=O", "nuclei count": 117, "inhibition": "-103% (inactive)"},
      {"smiles": "O=C(Cn1nnc2c(cnn2-c2ccc(F)cc2)c1=O)c1ccccc1F", "nuclei count": 118, "inhibition": "-86.3% (inactive)"},
      {"smiles": "COc1cccc(-c2noc(CCC(=O)NC3CCCCC3)n2)c1", "inhibition": "-39.4% (inactive)", "nuclei count": 108},
      {"smiles": "Cc1cc(C)c2cc(CN(CC3CCCO3)C(=O)NC3CCCCC3)c(=O)[nH]c2c1", "note": "(stereo not given)", "nuclei count": 94, "inhibition": "-28.1% (inactive)"},
      {"smiles": "CCOc1cc(C)c(Cl)cc1S(=O)(=O)N(C)C", "nuclei count": 99.4, "inhibition": "-5.4% (inactive)"},
      {"smiles": "COc1ccc(CCNS(=O)(=O)c2ccc3c(c2)CCN3C(=O)CCC(=O)O)cc1OC", "inhibition": "-14.5% (inactive)", "nuclei count": 121},
      {"smiles": "CCOc1ccc(OCc2cccc(C(=O)O)c2)cc1", "nuclei count": 116, "inhibition": "-68% (inactive)"},
      {"smiles": "O=c1c2ccccc2cnn1-c1nc2ccccc2s1", "nuclei count": 117, "inhibition": "-33.8% (inactive)"},
      {"smiles": "CCC(C)c1ccc(NC(=O)C2CC2)cc1", "note": "(stereo not given)", "nuclei count": 118, "inhibition": "-74.9% (inactive)"},
      {"smiles": "O=C(CC1CCCCC1)NCc1ccccn1", "nuclei count": 116, "inhibition": "-42.2% (inactive)"},
      {"smiles": "CS(=O)(=O)N(CC(=O)N1CCN(c2cccc(Cl)c2)CC1)C1CCCCC1", "inhibition": "8.8% (inactive)", "nuclei count": 78.2},
      {"smiles": "Cc1ccc(N2CCN(C(=O)c3ccccc3Br)CC2)c(C)c1", "inhibition": "-13.4% (inactive)", "nuclei count": 101},
      {"smiles": "COC(=O)c1c(N)nc(C)n1-c1ccc(OC)cc1", "nuclei count": 103, "inhibition": "2.7% (inactive)"},
      {"smiles": "O=C(O)CC1CCCC(c2ccccc2)C1=O", "note": "(stereo not given)", "inhibition": "108% (active)", "nuclei count": 102}
    ]},
    {"target": "Voltage-gated potassium channel subunit beta-2 (Rattus norvegicus) (UniProt P62483)", "sequence (P62483 whole entry, looked up)": "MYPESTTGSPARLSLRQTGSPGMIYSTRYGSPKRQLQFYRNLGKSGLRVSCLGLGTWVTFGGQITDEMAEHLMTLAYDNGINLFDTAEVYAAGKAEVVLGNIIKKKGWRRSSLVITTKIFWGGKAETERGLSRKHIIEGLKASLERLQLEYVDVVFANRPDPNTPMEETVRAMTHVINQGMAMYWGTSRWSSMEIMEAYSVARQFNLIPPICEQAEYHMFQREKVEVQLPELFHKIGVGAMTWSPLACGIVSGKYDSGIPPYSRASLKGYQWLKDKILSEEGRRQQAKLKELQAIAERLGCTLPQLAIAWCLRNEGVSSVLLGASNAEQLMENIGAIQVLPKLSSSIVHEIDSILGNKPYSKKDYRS", "assay": "KvBeta enzyme negative modulators, primary screen, biochemical, NADPH fluorescence (AID 622;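 active means fluorescence slope higher than the sample average by over 3 SD, cut at about -0.22 in these data, passing the limit was not always enough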;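 further: slope of raw intensity against log time taken from 70 to 1610 s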)", "conditions": "recombinant KvBeta, 4-cyanobenzaldehyde reduction, at 10 µM, stronger effect = higher value", "values": [
      {"smiles": "CCOc1ccc(NC(=O)CN2CCN(CC(=O)Nc3ccc(F)c(F)c3)CC2)cc1", "fluorescence slope": "-0.435 (inactive)"},
      {"smiles": "C=C(C)COc1ccc(-c2nc(N)ncc2Oc2ccccc2OCC)c(O)c1", "fluorescence slope": "-0.655 (inactive)"},
      {"smiles": "Clc1ccccc1-c1nnc2sc(-c3ccccn3)nn12", "fluorescence slope": "-0.447 (inactive)"},
      {"smiles": "CCOc1cccc(C(=O)Nc2cccc(-c3nc4ncccc4o3)c2C)c1", "fluorescence slope": "-0.545 (inactive)"},
      {"smiles": "CCOC(=O)N1CCN(S(=O)(=O)c2cc(Cl)c(OC)cc2Cl)CC1", "fluorescence slope": "-0.509 (inactive)"},
      {"smiles": "CCCCN(CC)S(=O)(=O)N1CCC(C(=O)NCc2ccc(F)cc2)CC1", "fluorescence slope": "-0.594 (inactive)"},
      {"smiles": "Cc1ccc(Nc2nnns2)cc1C", "fluorescence slope": "-0.58 (inactive)"},
      {"smiles": "C=CCn1c(=O)/c(=C/c2ccc(O)cc2)s/c1=C(/C#N)c1nnc2n1CCCCC2", "fluorescence slope": "-0.332 (inactive)"},
      {"smiles": "CC(=O)Nc1c(Cl)n(C(C)=O)c2ccccc12", "fluorescence slope": "-0.304 (inactive)"},
      {"smiles": "COc1ccc(OC)c(S(=O)(=O)Nc2ccccc2C(=O)O)c1", "fluorescence slope": "-0.569 (inactive)"},
      {"smiles": "Cc1ccc(C)c(NC(=O)C2CCC(C)(C(=O)O)C2(C)C)c1", "note": "(stereo not given)", "fluorescence slope": "-0.603 (inactive)"},
      {"smiles": "Oc1ccc(N2CCN(C(c3cccnc3)c3nnnn3Cc3ccccc3)CC2)cc1", "note": "(stereo not given)", "fluorescence slope": "-0.468 (inactive)"},
      {"smiles": "CC(C(=O)N1CCOCC1)N1c2cccc3cccc(c23)S1(=O)=O", "note": "(stereo not given)", "fluorescence slope": "-0.548 (inactive)"},
      {"smiles": "Cc1nc2ccccn2c1/C(O)=C1\\C(=O)C(=O)N(CCN2CCOCC2)C1c1cccs1", "note": "(stereo not given)", "fluorescence slope": "-0.301 (inactive)"},
      {"smiles": "COC(=O)c1cc(OC)c(OC)cc1NC(=O)CC1CCCCC1", "fluorescence slope": "-0.558 (inactive)"},
      {"smiles": "COc1ccccc1C(=O)Nc1c2c(nn1-c1cccc(C)c1C)CS(=O)(=O)C2", "fluorescence slope": "-0.492 (inactive)"},
      {"smiles": "CC(C)=CC(=O)Nc1ccc(Br)cc1", "fluorescence slope": "-0.582 (inactive)"},
      {"smiles": "COc1cccc2c(=O)c3c(cnn3C)n(C)c12", "fluorescence slope": "-0.412 (inactive)"},
      {"smiles": "O=C(c1noc2c1CCc1ccccc1-2)N1CCOCC1", "fluorescence slope": "-0.572 (inactive)"},
      {"smiles": "CCN1CCN(C(=O)c2ccc3c(=O)n(C4CCCC4)c(=S)[nH]c3c2)CC1", "fluorescence slope": "-0.517 (inactive)"},
      {"smiles": "CCC(Oc1ccc2ccccc2c1)C(=O)O", "note": "(stereo not given)", "fluorescence slope": "-0.489 (inactive)"},
      {"smiles": "CC(=O)c1nnn(-c2nc(N3CCCC3)nc(N(c3ccccc3)c3ccccc3)n2)c1C", "fluorescence slope": "-0.58 (inactive)"},
      {"smiles": "COc1ccc(-n2cc(-c3ccccc3)c3c(N4CCN(CCO)CC4)ncnc32)cc1", "fluorescence slope": "-0.519 (inactive)"},
      {"smiles": "O=C(N1CCCCCC1)N1CCN(S(=O)(=O)N2CCCCC2)CC1", "fluorescence slope": "-0.579 (inactive)"},
      {"smiles": "OCC#CCSc1nnc(-c2ccccc2Br)o1", "fluorescence slope": "-0.515 (inactive)"},
      {"smiles": "CC(C(=O)N1CCc2ccccc21)N1CCc2ccccc2C1", "note": "(stereo not given)", "fluorescence slope": "-0.455 (inactive)"},
      {"smiles": "C=CCN(CC=C)C(=O)CN1C(=O)c2ccccc2C1=O", "fluorescence slope": "-0.572 (inactive)"},
      {"smiles": "O=C(Cn1nnc2c(cnn2-c2ccc(F)cc2)c1=O)c1ccccc1F", "fluorescence slope": "-0.553 (inactive)"},
      {"smiles": "COc1cccc(-c2noc(CCC(=O)NC3CCCCC3)n2)c1", "fluorescence slope": "-0.461 (inactive)"},
      {"smiles": "Cc1cc(C)c2cc(CN(CC3CCCO3)C(=O)NC3CCCCC3)c(=O)[nH]c2c1", "note": "(stereo not given)", "fluorescence slope": "-0.567 (inactive)"},
      {"smiles": "CCOc1cc(C)c(Cl)cc1S(=O)(=O)N(C)C", "fluorescence slope": "-0.565 (inactive)"},
      {"smiles": "COc1ccc(CCNS(=O)(=O)c2ccc3c(c2)CCN3C(=O)CCC(=O)O)cc1OC", "fluorescence slope": "-0.553 (inactive)"},
      {"smiles": "CCOc1ccc(OCc2cccc(C(=O)O)c2)cc1", "fluorescence slope": "-0.551 (inactive)"},
      {"smiles": "O=c1c2ccccc2cnn1-c1nc2ccccc2s1", "fluorescence slope": "-0.133 (inactive)"},
      {"smiles": "CCC(C)c1ccc(NC(=O)C2CC2)cc1", "note": "(stereo not given)", "fluorescence slope": "-0.569 (inactive)"},
      {"smiles": "O=C(CC1CCCCC1)NCc1ccccn1", "fluorescence slope": "-0.462 (inactive)"},
      {"smiles": "CS(=O)(=O)N(CC(=O)N1CCN(c2cccc(Cl)c2)CC1)C1CCCCC1", "fluorescence slope": "-0.576 (inactive)"},
      {"smiles": "Cc1ccc(N2CCN(C(=O)c3ccccc3Br)CC2)c(C)c1", "fluorescence slope": "-0.532 (inactive)"},
      {"smiles": "COC(=O)c1c(N)nc(C)n1-c1ccc(OC)cc1", "fluorescence slope": "-0.364 (inactive)"},
      {"smiles": "O=C(O)CC1CCCC(c2ccccc2)C1=O", "note": "(stereo not given)", "fluorescence slope": "-0.544 (inactive)"}
    ]}
  ]
}
